Active and inactive are the calls of the source.
Experiments:
Albumin (Bos taurus) = Albumin (Bos taurus) (UniProt P02769); assay: bovine serum albumin binders on microarray, profiling panel, artefact control for SMM control protein annotation, biochemical, small-molecule microarray, Alexa647 label, 635/667 nm fluorescence (AID 1118); conditions: BSA-A647 binding, fluorescence 635 nm, higher = more signal;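 also: score merges 667 nm emission intensity and signal-to-noise per printed compound spot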
[1] = small-molecule microarray binders of probe aXIP, primary screen, biochemical, NeuroSMM set, 635/667 nm fluorescence (AID 1119); conditions: higher = more signal, called active from +8 up or from −8 down;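 also: probe is the protein aXip251-270 applied at 1 µg/mL to compound-printed slides; binding of probe to printed compounds measured as 667 nm fluorescence plus signal to noise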
[2] = small-molecule binders of probe aNOTCH3, primary screen, biochemical, small-molecule microarray, 635/667 nm fluorescence (AID 1120); conditions: higher = more signal;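 also: probe is a biotin-tagged antibody raised against NOTCH3 rather than NOTCH3 protein; score merges spot fluorescence near 667 nm with spot signal to noise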
[3] = small-molecule binders of probe aNOTCH2, primary screen, biochemical, small-molecule microarray, 635/667 nm fluorescence (AID 1121); conditions: higher = more signal;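 also: score merges feature fluorescence read at 667 nm with its signal to noise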
[4] = target: Carbonic anhydrase 2 (Homo sapiens) (UniProt P00918); assay: CAII small-molecule binders, profiling panel, biochemical, small-molecule microarray, Alexa647-labelled CAII (AID 1122); conditions: CAII-A647 binding fluorescence, higher = more signal
[5] = COS7 lysate on small-molecule microarray, probe aHis, 635 nm (AID 1123); conditions: COS7 cell lysate, fluorescence, higher = more signal;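 also: z-score combines 667nm fluorescence intensity with signal-to-noise per printed compound spot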
[6] = compound binding in COS7 lysate, probe aLAP1, primary screen, cell lysate, small-molecule microarray (AID 1124); conditions: probe aLAP1, fluorescence, higher = more signal;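 also: lysate comes from COS7 cells expressing LAP1 and is applied at 0.3 µg/mL; score merges spot fluorescence near 667 nm with signal-to-noise over triplicate slides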
Sam68 (KHDRBS1) = assay: Sam68 small-molecule binders, primary screen, biochemical, small-molecule microarray, 635 nm fluorescence (AID 1125); conditions: small-molecule microarray binding, higher = more signal;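 also: score merges 667 nm channel intensity with signal to noise over triplicate slides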
[7] = system: Chordin-like protein 2 (CHRDL2); assay: CHRDL2 small-molecule binders, primary screen, biochemical, small-molecule microarray, 635 nm fluorescence (AID 1126); conditions: small-molecule microarray binding, fluorescence 635 nm; higher = more signal;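 also: printed compound slides probed with Chrdl2 protein at 4 µg/mL for 1 h at 4 C; score merges 667 nm emission intensity with signal to noise over three replicate slides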
[8] = target: Concanavalin-A (Canavalia ensiformis) (UniProt P02866); assay: ConA small-molecule binders, primary screen, artefact control for SMM control protein annotation, biochemical, small-molecule microarray, Alexa647 label, 635 nm (AID 1127); conditions: ConA-A647 binding fluorescence, higher = more signal;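 also: z combines 667 nm emission intensity with signal-to-noise across three replicate slides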
[9] = anti-His antibody binders, primary screen, artefact control for SMM control protein annotation, biochemical, small-molecule microarray, 635 nm fluorescence (AID 1128); conditions: anti-His Alexa647 antibody binding, higher = more signal;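 also: score merges feature fluorescence with signal-to-noise for each printed compound spot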
[10] = system: Human papillomavirus type 1a E7 protein (residues 1-88); assay: HPV1a E7 small-molecule binders, primary screen, biochemical, small-molecule microarray, residues 1-88, 635 nm (AID 1129); conditions: small-molecule microarray binding, fluorescence 635 nm; higher = more signal
[11] = target: Focal adhesion kinase 1 (Homo sapiens) (UniProt Q05397); assay: small-molecule microarray binders of FAK, primary screen, biochemical, 635/667 nm fluorescence, BSA, DTT (AID 1130); conditions: PTK2 binding, 635 nm fluorescence, higher = more signal;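 also: composite of spot emission at 667 nm and signal to noise over triplicate slides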
[12] = system: Fibrinogen (Alexa647-labelled); assay: fibrinogen binders on compound microarrays, profiling panel, artefact control for SMM control-protein annotation, biochemical, small-molecule microarray, 635/667 nm fluorescence (AID 1131); conditions: fibrinogen-A647 binding fluorescence, higher = more signal;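 also: z-score merges 667 nm fluorescence with per-spot signal-to-noise over triplicate slides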
[13] = target: Follistatin (Homo sapiens) (UniProt P19883); assay: follistatin binders on small-molecule microarrays, primary screen, biochemical, small-molecule microarray, 635/667 nm fluorescence (AID 1132); conditions: FST binding, 635 nm fluorescence, higher = more signal
[14] = target: Fibroblast growth factor 2 (Homo sapiens) (UniProt P09038); assay: FGF2 binders on small-molecule microarrays, primary screen, biochemical, small-molecule microarray, 635/667 nm fluorescence (AID 1133); conditions: small-molecule microarray binding, FGF2, fluorescence 635/667; higher = more signal
[15] = mitochondrial membrane potential change in A549 cells, profiling panel, cell-based, JC-1 fluorescence, basal, 24 h, 100 nL (AID 1138); conditions: higher = more signal;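 also: A549 lung adenocarcinoma cells under basal conditions with no added stimulus; test concentration not given here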
Lefty1 = Lefty1 binders on small-molecule microarrays, primary screen, biochemical, small-molecule microarray, 635/667 nm fluorescence (AID 1139); conditions: small-molecule microarray binding, fluorescence 635/667; higher = more signal
[16] = system: wheat germ agglutinin (Triticum aestivum), Alexa647-labelled; assay: wheat germ agglutinin binders on compound microarrays, profiling panel, artefact control for SMM control-protein annotation, biochemical, small-molecule microarray, 635/667 nm fluorescence (AID 1140); conditions: WGA-A647 binding, 635 nm fluorescence, higher = more signal;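 also: score merges 667 nm feature emission with signal to noise over triplicate slides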
[17] = target: Luciferin 4-monooxygenase (Photinus pyralis) (UniProt P08659); assay: firefly luciferase enzyme inhibitors, primary screen, biochemical, luminescence, purified enzyme, 2006 set (AID 1141); conditions: SteadyGlo luminescence, 30 min, higher = more signal, called active from +8 up or from −8 down;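 also: cell-free assay with purified firefly luciferase at 100 ng per well in PBS; test concentration not given here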
Chain of Luciferin 4-monooxygenase (Photinus pyralis) (P08659 whole entry, looked up): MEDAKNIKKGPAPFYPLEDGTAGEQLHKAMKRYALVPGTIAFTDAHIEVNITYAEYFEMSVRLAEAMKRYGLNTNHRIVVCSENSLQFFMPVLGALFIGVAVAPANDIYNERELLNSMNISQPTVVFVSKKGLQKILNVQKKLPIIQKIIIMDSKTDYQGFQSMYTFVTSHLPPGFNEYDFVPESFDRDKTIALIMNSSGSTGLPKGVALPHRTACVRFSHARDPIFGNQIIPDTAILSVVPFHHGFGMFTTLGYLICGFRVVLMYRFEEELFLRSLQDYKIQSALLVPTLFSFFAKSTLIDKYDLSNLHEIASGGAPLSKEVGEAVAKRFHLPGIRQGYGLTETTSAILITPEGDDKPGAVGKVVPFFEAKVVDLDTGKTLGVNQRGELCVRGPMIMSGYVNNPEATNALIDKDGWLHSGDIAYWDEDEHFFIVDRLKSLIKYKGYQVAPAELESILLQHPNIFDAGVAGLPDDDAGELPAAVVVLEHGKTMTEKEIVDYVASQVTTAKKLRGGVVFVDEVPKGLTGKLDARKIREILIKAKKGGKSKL

Chain of Follistatin (Homo sapiens) (P19883 whole entry, looked up): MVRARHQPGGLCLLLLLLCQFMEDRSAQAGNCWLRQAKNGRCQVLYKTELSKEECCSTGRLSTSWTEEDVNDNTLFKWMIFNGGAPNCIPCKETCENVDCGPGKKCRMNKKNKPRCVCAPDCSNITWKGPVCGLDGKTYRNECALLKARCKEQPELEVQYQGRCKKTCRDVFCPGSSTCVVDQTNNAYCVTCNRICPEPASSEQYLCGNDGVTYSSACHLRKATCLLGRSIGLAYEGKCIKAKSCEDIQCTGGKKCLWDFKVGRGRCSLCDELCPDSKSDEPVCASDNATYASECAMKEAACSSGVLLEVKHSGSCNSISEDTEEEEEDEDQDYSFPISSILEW
Chain of Concanavalin-A (Canavalia ensiformis) (P02866 whole entry, looked up): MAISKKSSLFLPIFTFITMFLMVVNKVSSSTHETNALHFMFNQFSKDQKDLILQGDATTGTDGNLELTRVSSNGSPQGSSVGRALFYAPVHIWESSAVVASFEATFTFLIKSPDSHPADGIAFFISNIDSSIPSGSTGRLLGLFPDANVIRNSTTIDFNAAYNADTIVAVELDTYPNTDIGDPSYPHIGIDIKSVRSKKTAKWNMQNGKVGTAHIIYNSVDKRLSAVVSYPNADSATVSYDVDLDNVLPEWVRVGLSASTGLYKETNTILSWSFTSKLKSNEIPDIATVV
Chain of Albumin (Bos taurus) (P02769 whole entry, looked up): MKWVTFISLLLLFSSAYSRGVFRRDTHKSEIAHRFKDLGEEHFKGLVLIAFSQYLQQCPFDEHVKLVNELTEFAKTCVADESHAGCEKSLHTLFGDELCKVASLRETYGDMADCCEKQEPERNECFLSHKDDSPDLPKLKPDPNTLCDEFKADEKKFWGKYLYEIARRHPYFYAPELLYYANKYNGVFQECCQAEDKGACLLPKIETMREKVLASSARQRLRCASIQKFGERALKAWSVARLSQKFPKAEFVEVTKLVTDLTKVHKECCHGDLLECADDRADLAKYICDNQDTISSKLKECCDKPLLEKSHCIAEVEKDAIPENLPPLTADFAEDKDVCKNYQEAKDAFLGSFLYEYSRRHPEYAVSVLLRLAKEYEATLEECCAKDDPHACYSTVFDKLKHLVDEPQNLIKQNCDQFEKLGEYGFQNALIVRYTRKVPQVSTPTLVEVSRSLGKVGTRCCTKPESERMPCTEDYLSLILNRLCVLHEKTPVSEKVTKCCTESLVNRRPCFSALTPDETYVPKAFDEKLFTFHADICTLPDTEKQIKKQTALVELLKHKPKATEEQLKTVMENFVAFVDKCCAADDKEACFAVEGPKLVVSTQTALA
Chain of Focal adhesion kinase 1 (Homo sapiens) (Q05397 whole entry, looked up): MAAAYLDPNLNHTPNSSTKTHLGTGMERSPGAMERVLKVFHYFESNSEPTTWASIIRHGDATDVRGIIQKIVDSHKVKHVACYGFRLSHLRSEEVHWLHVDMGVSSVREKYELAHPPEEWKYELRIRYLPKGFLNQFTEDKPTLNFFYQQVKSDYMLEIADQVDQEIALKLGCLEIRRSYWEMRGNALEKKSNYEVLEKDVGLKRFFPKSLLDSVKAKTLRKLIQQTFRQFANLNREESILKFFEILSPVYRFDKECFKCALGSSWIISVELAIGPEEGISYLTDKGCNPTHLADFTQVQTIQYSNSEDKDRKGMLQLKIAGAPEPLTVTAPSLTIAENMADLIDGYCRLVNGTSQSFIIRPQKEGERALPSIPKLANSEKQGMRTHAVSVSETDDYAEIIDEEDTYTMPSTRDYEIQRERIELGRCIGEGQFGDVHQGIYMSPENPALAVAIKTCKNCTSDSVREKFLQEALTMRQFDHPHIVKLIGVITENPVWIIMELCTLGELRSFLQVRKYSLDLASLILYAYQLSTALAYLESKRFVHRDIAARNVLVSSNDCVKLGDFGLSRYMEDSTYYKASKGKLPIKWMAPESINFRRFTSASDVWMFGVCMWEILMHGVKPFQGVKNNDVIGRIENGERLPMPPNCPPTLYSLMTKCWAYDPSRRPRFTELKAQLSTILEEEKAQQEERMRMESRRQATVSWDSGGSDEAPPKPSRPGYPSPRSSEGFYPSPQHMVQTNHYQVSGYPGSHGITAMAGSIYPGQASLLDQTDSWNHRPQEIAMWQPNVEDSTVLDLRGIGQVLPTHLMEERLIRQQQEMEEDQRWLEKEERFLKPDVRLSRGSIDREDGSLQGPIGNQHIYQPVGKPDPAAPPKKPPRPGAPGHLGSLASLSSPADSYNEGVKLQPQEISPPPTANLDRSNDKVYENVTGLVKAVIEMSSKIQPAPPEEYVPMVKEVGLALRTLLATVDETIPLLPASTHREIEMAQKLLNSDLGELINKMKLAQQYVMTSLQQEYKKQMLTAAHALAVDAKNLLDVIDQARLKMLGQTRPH
Chain of Fibroblast growth factor 2 (Homo sapiens) (P09038 whole entry, looked up): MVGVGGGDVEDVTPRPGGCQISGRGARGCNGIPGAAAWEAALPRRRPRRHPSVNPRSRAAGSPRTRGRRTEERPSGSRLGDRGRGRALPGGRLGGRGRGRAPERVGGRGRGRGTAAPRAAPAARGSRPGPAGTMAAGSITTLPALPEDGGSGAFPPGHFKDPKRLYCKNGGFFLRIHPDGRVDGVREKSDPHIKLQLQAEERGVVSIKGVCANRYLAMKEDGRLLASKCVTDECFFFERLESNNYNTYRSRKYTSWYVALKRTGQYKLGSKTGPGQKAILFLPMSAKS

SMILES	composite z-score (Albumin (Bos taurus))	composite Z-score [1]	composite z-score [2]	composite z-score [3]	composite z-score [4]	composite z-score [5]	composite z-score [6]	composite z-score (Sam68 (KHDRBS1))	composite z-score [7]	composite z-score [8]	composite z-score [9]	composite z-score [10]	composite z-score [11]	composite z-score [12]	composite z-score [13]	composite z-score [14]	z-score [15]	composite z-score (Lefty1)	composite z-score [16]	z-score [17]
COC(=O)[C@@H]1CC[C@H](C)[C@@H](c2ccc(Br)cc2)N1C(=O)C(F)(F)F	-0.591	-0.225 (inactive)	-0.232	-0.1	-0.292	0.23	0.0015	-0.412	-0.183	-0.317	-0.0497	-1.42	-0.0957	-0.0695	-0.202	-0.0514	0.0789	-0.125	-0.321	-0.1 (inactive)
CCOC(=O)[C@H](Cc1ccccc1)NC(=O)CCC1CC(OC(=O)NCc2cccc3ccccc23)CC2(CCCC(COC(=O)NCCc3ccc(Cl)cc3)O2)O1 (stereo not given in full)	0.278	-0.413 (inactive)	-0.296	-0.203	0.349	0.37	-0.126	1.08	0.253	1.03	0.486	0.791	0.222	0.78	0.461	0.344	-0.243	0.414	0.556	1.36 (inactive)
CC(CCN1CCc2nc(-c3ccccc3)c(-c3ccccc3)cc2C1)=NO[C@@H](C)c1cc(-c2c(C)cc(C)cc2C)no1	0.554	0.0956 (inactive)	-0.0918	-0.164	0.0148	0.157	-0.0375	-0.0575	-0.583	0.613	0.962	-0.444	-0.228	0.496	-0.289	-0.44	0.281	-0.0591	0.493	0.618 (inactive)
O=C1C2=CC[C@H]3C(=O)N(c4ccc(F)cc4F)C(=O)[C@H]3[C@H]2[C@H](O)[C@@H]2O[C@H]12	0.0384	-0.778 (inactive)	-0.165	-0.118	-0.0649	-0.293	0.0054	0.339	0.783	0.469	0.0402	0.679	-0.059	0.0936	0.397	0.34	0.0712	0.616	-0.0273	-0.51 (inactive)
COc1ccc(COC(=O)NN=C2C[C@@H](O)[C@@H](O)[C@@H]3[C@@H]4C(=O)N(c5cccc(Oc6ccccc6)c5)C(=O)[C@@H]4CC[C@H]23)cc1	0.64	-0.626 (inactive)	0.0793	-0.0665	-0.0831	0.852	-0.0241	-0.546	-0.636	0.433	0.362	-0.476	0.407	0.744	-0.355	-0.603	-0.593	-0.258	0.916	0.911 (inactive)
C#CCCCON=C1[C@H]2CCn3c(=O)n([C@@H](CC)c4ccccc4)c(=O)n3[C@H]2[C@H](O)[C@@H]2O[C@H]12	0.0481	-0.15 (inactive)	-0.0918	-0.0745	0.59	0.219	-0.131	0.113	0.0573	0.154	0.114	-0.256	0.235	-0.509	0.587	0.639	0.351	0.368	0.283	-0.0508 (inactive)
O=C1[C@H]2[C@H]3[C@H](O)[C@H](O)CC(=NOC[C@@H](O)COCc4ccco4)[C@@H]3CC[C@H]2C(=O)N1c1cccc(Oc2ccccc2)c1	-0.407	-0.352 (inactive)	-0.147	-0.22	-0.0803	-0.704	-0.0713	-1.43	0.381	0.391	-1.01	-0.964	-0.535	-0.535	0.942	0.285	-0.268	0.0743	0.196	0.921 (inactive)
COc1cccc([C@H]2Oc3ccc(OC)cc3C(=NO[C@@H](C)c3cc(-c4c(C)cc(C)cc4C)no3)[C@@H]2O)c1	-1.31	-0.238 (inactive)	-0.305	-0.155	0.108	-0.552	0.843	-0.156	-0.861	-1.57	-0.314	-0.358	-0.364	-1.51	-2.57	-2.11	0.611	-2.4	-0.52	0.995 (inactive)
COC(=O)[C@H](C)NC(=O)CCC1CC(OC(=O)NCCc2ccc(F)cc2)CC2(CCCC(COC(=O)NCCOc3ccccc3)O2)O1 (stereo not given in full)	0.752	0.59 (inactive)	-0.029	-0.0921	0.282	1.21	-0.0401	1.31	1.03	1.02	0.989	1.16	0.821	0.659	0.826	0.307	1.08	1.41	0.309	0.549 (inactive)
CCOC(=O)[C@H](Cc1ccccc1)NC(=O)CCC1CC(OC(=O)NCc2cccc3ccccc23)CC2(CCCC(COC(=O)NCc3ccc4c(c3)OCO4)O2)O1 (stereo not given in full)	0.85	0.464 (inactive)	0.0824	-0.148	0.509	0.831	0.404	0.477	-0.054	0.0672	0.209	0.397	0.338	0.508	0.222	0.982	0.4	0.659	-0.074	-0.323 (inactive)

Source: PubChem BioAssay
